Design in all cases: scale not given: direction of the effect not stated beside the values
Test [1] deals with Protein translocase subunit SecA (Escherichia coli (strain K12)) (UniProt P10408). Briefly: Assay to Identify E. coli SecA ATPase Inhibitors. It counts as functional. As to conditions: 30 µM.
Test [2] deals with T1, Ubiquitin-activating enzyme e1, putative (Leishmania donovani (strain BPK282A1)) (UniProt E9BSI1).
T1 sequence (whole entry): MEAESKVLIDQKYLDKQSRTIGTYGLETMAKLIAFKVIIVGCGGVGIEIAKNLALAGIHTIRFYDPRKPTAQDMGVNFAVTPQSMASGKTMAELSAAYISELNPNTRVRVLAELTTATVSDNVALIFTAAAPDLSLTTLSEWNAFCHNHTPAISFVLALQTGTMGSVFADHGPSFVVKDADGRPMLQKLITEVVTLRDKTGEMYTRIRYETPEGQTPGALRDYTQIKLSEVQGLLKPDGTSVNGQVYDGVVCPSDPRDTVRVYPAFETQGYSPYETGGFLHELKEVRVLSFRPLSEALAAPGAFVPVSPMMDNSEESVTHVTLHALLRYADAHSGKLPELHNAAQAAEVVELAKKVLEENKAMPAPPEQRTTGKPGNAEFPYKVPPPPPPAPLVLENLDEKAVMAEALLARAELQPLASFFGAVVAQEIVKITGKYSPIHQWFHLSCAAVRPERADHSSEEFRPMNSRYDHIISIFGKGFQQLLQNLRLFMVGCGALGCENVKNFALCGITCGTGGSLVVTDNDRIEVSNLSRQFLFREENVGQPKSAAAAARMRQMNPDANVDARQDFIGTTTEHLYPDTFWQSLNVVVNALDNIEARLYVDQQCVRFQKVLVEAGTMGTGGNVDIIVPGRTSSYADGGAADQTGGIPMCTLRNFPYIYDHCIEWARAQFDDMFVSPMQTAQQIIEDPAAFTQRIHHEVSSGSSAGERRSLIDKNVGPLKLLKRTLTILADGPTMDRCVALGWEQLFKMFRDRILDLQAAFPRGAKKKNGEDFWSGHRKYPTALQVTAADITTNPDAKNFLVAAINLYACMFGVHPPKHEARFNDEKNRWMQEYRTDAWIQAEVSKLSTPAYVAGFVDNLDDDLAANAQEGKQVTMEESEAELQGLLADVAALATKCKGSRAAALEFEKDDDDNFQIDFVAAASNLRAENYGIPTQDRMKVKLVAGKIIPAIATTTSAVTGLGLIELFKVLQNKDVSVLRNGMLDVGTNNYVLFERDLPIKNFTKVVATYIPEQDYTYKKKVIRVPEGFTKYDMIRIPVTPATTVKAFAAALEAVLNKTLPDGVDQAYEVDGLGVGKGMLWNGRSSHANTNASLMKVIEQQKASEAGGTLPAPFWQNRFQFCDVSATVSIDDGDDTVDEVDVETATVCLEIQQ
Put plainly: Leishmania donovani Ubiquitin Activating Enzyme (LdE1). The class given is functional. The following applies: 30 µM.

Test [3] deals with AMP-activated protein kinase, AMPK (Homo sapiens) (UniProt P54646+O43741+P54619+Q9UGJ0+Q9Y478+Q13131+Q9UGI9). Briefly: AMP-dependent Kinase enzyme assay. An in vitro enzyme assay that detects ADP turnover that is directly proportional to AMPK activity. This uses naive AMPK that is activated during the assay with MK-8722. The class given is functional. As to conditions: 30 µM.

Test [4] concerns the target Sialic acid-binding Ig-like lectin 9 (Homo sapiens) (UniProt Q9Y336). Put plainly: Hs-Siglec9 ALPHAscreen SOP 20170721. As to conditions: 10 µM. A general note: Bead proximity is the source of the signal in Alpha formats.
A further test relates to Trypanosoma cruzi. Briefly: Trypanosoma cruzi phosphomannomutase and mannose-1-phosphate guanylyltransferase assay. The class given is functional. As to conditions: 10 µM.
Test [5] concerns the target T2, Arginase-2, mitochondrial (Homo sapiens) (UniProt P78540).
T2 sequence (whole entry): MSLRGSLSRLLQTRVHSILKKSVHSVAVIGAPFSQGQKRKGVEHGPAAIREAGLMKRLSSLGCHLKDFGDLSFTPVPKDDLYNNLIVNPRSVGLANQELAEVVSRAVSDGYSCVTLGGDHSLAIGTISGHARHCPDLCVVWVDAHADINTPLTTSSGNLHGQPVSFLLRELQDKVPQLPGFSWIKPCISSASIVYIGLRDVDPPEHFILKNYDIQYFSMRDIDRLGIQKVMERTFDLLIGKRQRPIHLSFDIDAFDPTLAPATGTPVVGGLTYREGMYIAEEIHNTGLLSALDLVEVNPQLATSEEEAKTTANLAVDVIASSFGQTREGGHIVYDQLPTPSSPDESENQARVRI
Briefly: in vitro enzyme assay to detect the production of urea directly proportional to the activity of Arginase II. Note: in the data most compounds retested in dose-response had high values. It counts as functional. The following applies: 33.3 µM.

Test [6] has as its target T3, Proteasome subunit beta (Trypanosoma cruzi) (UniProt O96673).
T3 sequence (whole entry): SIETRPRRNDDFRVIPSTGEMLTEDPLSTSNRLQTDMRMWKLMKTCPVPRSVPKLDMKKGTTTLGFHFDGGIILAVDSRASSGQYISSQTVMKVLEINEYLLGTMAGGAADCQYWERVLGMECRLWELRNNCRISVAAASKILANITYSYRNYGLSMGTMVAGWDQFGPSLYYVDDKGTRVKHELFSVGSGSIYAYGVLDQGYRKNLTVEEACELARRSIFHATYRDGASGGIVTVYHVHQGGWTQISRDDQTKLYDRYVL
Briefly: Trypanosoma cruzi proteasome chymotrypsin-like activity (TcProtChymo) assay. Note: in the data most compounds retested in dose-response had high values. The class given is functional. The following applies: 9.37 µM.

The species entered for another test is Homo sapiens. Briefly: To identify inhibition of the IFN signalling (Jak-Stat) pathway via expression of an eGFP reporter gene under the control of an IFN-stimulated response element (ISRE) containing MxA promoter. It counts as functional. The following applies: 30 µM. A general note: In a reporter assay the amount or activity of a reporter protein is the signal.

Test [7] concerns the target T4, Tyrosyl-tRNA synthetase, putative (Trypanosoma cruzi (strain CL Brener)) (UniProt Q4DSP6).
T4 sequence (whole entry): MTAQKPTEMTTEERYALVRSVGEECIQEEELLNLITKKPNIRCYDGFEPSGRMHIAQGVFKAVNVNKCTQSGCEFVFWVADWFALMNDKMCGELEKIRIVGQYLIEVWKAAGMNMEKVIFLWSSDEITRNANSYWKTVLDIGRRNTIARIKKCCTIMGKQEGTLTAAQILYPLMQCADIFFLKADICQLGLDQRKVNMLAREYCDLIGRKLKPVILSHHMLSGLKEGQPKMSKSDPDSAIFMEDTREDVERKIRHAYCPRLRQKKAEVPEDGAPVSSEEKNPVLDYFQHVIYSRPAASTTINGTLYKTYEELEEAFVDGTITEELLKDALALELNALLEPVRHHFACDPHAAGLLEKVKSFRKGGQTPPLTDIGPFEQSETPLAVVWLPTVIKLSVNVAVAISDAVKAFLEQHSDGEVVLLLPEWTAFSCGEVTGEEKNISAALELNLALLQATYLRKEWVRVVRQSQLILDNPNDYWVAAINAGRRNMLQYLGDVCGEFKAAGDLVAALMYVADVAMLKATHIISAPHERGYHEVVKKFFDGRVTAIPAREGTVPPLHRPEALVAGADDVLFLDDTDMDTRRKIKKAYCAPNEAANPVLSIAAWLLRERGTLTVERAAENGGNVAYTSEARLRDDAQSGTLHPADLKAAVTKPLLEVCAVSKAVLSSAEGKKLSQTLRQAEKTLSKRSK
Put plainly: Trypanosoma cruzi tyrosyl tRNA synthetase (TcYRS) _High Tyrosine SOP. Note: in the data most compounds retested in dose-response had high values. The class given is functional. As to conditions: 30 µM.

For test [8], the target named is T4, Tyrosyl-tRNA synthetase, putative (Trypanosoma cruzi (strain CL Brener)). Briefly: Trypanosoma cruzi tyrosyl tRNA synthetase (TcYRS) SOP. The class given is functional. The following applies: 30 µM.
The target of test [9] is Chromo domain-containing protein 1 (Saccharomyces cerevisiae (strain ATCC 204508 / S288c) (Baker's yeast)) (UniProt P32657). Put plainly: ScCHD-1 Enzyme Inhibition Assay. Note: in the data most compounds retested in dose-response had high values. It counts as functional. As to conditions: 30 µM.
Chain of Chromo domain-containing protein 1 (Saccharomyces cerevisiae (strain ATCC 204508 / S288c) (Baker's yeast)) (P32657 whole entry, the tested form may be a part): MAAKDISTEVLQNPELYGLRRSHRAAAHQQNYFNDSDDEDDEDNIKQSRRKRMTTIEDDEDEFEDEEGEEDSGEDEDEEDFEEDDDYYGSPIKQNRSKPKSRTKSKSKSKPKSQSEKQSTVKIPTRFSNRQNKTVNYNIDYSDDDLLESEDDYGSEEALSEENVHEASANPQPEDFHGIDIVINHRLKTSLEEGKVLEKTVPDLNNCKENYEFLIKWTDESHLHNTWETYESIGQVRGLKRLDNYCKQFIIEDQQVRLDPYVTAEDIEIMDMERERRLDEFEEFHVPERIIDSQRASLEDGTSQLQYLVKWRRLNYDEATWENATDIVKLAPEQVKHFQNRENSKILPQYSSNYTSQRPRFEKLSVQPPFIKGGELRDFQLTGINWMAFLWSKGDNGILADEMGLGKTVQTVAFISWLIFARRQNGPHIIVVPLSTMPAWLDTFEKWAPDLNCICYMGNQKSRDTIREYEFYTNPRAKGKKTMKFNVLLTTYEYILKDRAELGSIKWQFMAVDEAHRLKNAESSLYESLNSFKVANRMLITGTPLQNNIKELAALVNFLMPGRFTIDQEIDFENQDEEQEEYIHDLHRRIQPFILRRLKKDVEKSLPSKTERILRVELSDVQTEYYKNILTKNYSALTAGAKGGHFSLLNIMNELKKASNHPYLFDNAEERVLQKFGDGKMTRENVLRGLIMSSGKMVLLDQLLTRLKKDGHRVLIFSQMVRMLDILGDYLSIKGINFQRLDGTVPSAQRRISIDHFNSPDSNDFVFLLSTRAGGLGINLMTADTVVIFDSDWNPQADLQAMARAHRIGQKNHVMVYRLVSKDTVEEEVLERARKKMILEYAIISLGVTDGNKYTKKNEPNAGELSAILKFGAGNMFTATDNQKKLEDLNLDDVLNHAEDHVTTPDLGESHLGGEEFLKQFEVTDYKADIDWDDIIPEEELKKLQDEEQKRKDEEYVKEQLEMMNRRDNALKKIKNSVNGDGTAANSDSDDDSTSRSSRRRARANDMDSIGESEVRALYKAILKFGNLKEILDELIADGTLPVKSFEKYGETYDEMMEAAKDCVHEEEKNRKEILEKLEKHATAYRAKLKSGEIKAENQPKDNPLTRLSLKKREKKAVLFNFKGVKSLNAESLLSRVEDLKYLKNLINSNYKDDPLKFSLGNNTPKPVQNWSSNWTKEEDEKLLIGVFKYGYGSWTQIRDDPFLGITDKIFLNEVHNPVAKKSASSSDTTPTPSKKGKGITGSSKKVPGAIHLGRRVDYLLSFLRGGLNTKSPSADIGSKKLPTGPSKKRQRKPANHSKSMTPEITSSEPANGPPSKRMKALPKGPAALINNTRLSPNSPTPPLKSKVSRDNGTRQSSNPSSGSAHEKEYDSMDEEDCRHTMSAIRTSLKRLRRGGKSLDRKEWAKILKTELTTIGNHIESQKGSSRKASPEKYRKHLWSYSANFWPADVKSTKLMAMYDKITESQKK

For part of these data: Entries with a potency or affinity are not part of this list.

Chain of Protein translocase subunit SecA (Escherichia coli (strain K12)) (P10408 whole entry): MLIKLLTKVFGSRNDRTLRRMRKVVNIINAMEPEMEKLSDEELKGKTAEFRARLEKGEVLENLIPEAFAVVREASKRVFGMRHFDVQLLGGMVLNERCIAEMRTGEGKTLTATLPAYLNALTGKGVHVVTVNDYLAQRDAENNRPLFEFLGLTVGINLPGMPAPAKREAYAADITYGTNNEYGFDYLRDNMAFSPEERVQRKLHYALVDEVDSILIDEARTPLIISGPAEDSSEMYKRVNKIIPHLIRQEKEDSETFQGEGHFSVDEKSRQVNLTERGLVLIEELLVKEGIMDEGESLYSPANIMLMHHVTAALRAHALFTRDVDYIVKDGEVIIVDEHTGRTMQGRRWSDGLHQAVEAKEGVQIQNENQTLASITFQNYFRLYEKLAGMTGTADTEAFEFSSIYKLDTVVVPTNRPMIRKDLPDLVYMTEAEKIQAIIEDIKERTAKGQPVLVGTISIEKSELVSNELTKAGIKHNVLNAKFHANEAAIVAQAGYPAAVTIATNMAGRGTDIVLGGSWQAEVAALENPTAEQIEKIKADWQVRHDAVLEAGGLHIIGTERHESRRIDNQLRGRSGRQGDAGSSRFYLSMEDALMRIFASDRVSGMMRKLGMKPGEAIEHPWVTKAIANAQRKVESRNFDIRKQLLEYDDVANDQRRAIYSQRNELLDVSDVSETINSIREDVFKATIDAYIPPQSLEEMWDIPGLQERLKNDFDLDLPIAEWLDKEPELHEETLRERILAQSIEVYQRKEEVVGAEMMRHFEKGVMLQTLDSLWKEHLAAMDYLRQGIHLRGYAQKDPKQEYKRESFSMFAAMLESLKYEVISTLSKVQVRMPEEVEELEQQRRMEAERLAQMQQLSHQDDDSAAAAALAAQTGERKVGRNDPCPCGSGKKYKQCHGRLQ
Chain of Sialic acid-binding Ig-like lectin 9 (Homo sapiens) (Q9Y336 whole entry): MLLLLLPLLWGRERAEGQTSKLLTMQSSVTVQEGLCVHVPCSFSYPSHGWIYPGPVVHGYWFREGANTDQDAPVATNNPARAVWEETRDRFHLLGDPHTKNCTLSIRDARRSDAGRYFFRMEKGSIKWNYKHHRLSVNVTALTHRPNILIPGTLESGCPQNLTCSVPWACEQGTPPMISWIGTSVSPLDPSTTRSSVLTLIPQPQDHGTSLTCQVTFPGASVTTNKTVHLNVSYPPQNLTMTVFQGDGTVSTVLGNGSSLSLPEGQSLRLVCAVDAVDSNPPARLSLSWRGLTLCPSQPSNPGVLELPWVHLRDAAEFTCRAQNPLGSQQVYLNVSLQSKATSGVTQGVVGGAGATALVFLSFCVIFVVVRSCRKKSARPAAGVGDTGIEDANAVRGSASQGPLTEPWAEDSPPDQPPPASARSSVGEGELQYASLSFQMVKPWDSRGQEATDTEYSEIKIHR

With `CC(C)CN1CCN(Cc2nc3ccccc3[nH]2)[C@H]2CS(=O)(=O)C[C@H]21`, the Percent Effect in test [1] was -0.363%; in [2], 10.8%; in test [3], 1.86%; in test [4] it was -1.7%; in the test on Trypanosoma cruzi it was -6.35%; in test [5] it was 2.73%. Moreover, the Percent Effect was 5.41% in [6]; 0.0398% in the test listed under Homo sapiens; 14% in [7]; 23.5% in test [8]; -6.24% in [9].

For `Cn1c(C(=O)N2CCC(C(=O)N3CCCC3)CC2)c(Cl)c2ccccc21`, the Percent Effect in test [1] is -4.1%; in [2], 5.33%; in [3], -1.92%; in test [4], 6.11%; in the test on Trypanosoma cruzi, 2.82%; in test [5] it was 2.6%. In addition, the Percent Effect was 25.5% in test [6]; 0.0464% in the test filed under Homo sapiens; 8.2% in [7]; 13.6% in test [8]; -6.83% in [9].

On to `COc1cccc(C(=O)Nc2cc(CC(C)C)nn2C)c1`, for which the Percent Effect in [1] was -4.81%; in test [2], -5.2%; in [3], -7.56%; in [4] it was 6.82%; with Trypanosoma cruzi, 6.74%; in [5], -6.41%. The Percent Effect in [6] was 3.04%; in the test filed under Homo sapiens it was 11%; in test [7], 4.85%; in test [8] it was 14.6%; in test [9], -5.36%.

In the case of `CCN1CCN(C2CCN(Cc3cc(C)on3)CC2)C1=O`, the Percent Effect in [1] is -6.77%; in [2], 5.06%; in test [3] it was 1.9%; in test [4], -3.3%; in the test with Trypanosoma cruzi, 8.21%; in test [5] it was -3.04%. Moreover, the Percent Effect was 7.94% in test [6]; 1.37% in the test filed under Homo sapiens; 3.45% in [7]; 8.86% in [8]; -13.6% in test [9].

Take `Cc1ccc(S(=O)(=O)NC2CC2)cc1C`: the Percent Effect in test [1] is 1.16%; in [2] it was -1.39%; in test [3] it was -6.59%; in [4], 11.8%; in the test with Trypanosoma cruzi, 0.875%; in test [5] it was 20.3%. Also, the Percent Effect in test [6] is 0%; in the test listed under Homo sapiens it was 28.3%; in [7], -1.05%; in test [8] it was 0%; in test [9] it was 0.926%.

Consider `CNC(=O)C1CCN(C(=O)CCn2cccn2)CC1`, for which the Percent Effect in [1] was -7.35%; in test [2], 13.5%; in test [3], 2.1%; in test [4], 7.36%; with Trypanosoma cruzi it was -4.92%; in test [5], 5.73%. The Percent Effect in [6] is -1.44%; in the test filed under Homo sapiens, 19.3%; in test [7], -0.99%; in test [8], -1.22%; in [9], 6.84%.

For the molecule `Cc1nc(C)n(C2CCCN(C(=O)c3ccccc3C)C2)n1` (centres undefined), the Percent Effect was -0.244% in test [1]; 18.2% in test [2]; -0.257% in test [3]; -8.82% in test [4]; -0.881% in the test with Trypanosoma cruzi; 7.37% in [5]. Further, the Percent Effect is 12.5% in test [6]; 12.5% in the test filed under Homo sapiens; 7.62% in test [7]; 11.8% in test [8]; -10% in test [9].

As for `O=C(c1ccc(F)cc1)N1C[C@H]2CCC[C@@]2(COCc2ccccn2)C1`, the Percent Effect was -4.13% in test [1]; 8.11% in [2]; -4.94% in test [3]; 1.62% in [4]; 2.44% with Trypanosoma cruzi; 7.96% in test [5]. For the same molecule, the Percent Effect in test [6] is 22%; in the test filed under Homo sapiens, -12.1%; in test [7], 3.24%; in [8] it was 17.9%; in [9] it was 1.95%.

Turning to `Cc1cc(C)n(CC2CCCN2C(=O)c2c[nH]c3ncccc23)n1` (centres undefined), the Percent Effect in [1] is -3.09%; in test [2], -2.7%; in test [3], 10.7%; in [4] it was 5.96%; in the test on Trypanosoma cruzi, -4.18%; in [5] it was 4.99%. The Percent Effect in test [6] was -3.05%; in the test filed under Homo sapiens, 24.1%; in test [7] it was -0.99%; in test [8], -6.1%; in test [9], 12.6%.

These data come from ChEMBL document CHEMBL3988442, “University of Dundee, Small-Polar-MMV Screening Library” (2021).
